PLK1 PBD inh – qHTS for Inhibitors of PLK1-PDB (polo-like kinase 1 - polo-box domain): Primary Screen. Serine/threonine-protein kinase PLK1 (Homo sapiens), P53350. Plk1 PBD binding of FITC phosphopeptide, fluorescence polarization. Potency, µM, inactives show max response, negative = inhibition, hits mostly inhibitors. hit rate 2.8% among 360,000. AID 720504, 2013; further: series mostly up to about 57 µM; nearly all actives have a fitted effect of over 65% in size
KAT2A inh – qHTS Assay for Inhibitors of GCN5L2 | Potency, µM (series often up to 58.9 µM), for inactives: at the top dose activity change, negative = inhibition, usual class: inhibitors | GCN5L2 HAT assay, ThioGlo1 CoA-SH fluorescence | hit rate 0.21% among 390,000
Target sequence (Q92830 whole entry, looked up): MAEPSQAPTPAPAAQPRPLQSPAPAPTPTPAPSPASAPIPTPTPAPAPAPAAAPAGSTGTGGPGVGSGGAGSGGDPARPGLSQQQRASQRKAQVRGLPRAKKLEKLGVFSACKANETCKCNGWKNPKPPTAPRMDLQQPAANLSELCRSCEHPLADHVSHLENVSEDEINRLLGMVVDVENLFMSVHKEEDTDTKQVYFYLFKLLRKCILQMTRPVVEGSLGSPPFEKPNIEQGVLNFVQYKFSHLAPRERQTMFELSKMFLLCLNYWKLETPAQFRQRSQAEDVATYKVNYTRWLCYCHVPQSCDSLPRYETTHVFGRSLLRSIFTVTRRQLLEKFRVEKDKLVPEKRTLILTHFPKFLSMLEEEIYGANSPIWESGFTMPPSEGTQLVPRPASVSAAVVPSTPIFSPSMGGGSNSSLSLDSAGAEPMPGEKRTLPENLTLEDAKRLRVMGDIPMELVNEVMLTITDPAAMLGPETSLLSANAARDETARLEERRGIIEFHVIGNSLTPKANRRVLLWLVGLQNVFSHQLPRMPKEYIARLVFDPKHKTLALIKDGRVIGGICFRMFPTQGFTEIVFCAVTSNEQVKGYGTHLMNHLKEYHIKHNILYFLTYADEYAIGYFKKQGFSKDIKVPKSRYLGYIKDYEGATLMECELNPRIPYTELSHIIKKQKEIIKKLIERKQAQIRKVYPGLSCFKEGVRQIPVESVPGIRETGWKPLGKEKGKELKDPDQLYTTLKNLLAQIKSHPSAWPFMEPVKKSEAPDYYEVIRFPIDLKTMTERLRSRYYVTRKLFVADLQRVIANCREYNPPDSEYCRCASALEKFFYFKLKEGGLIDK
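GCN5L2 (20 nM) in 50mM HEPES pH 7.5, 0.1mM EDTA, 0.01% Tween-20 preincubated 15 min with compounds at room temperature. Reaction started with H3(1-25) 75uM, acetyl-CoA 70uM, ThioGlo1 50uM; CoA-thiol fluorescence (Ex340/Em540) read at 0 and 20 min.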
ALOX12 inh – Primary qHTS assay for inhibitors of human arachidonate 12S-lipoxygenase (ALOX12): Round 2; Polyunsaturated fatty acid lipoxygenase ALOX12 (Homo sapiens), P18054; purified 12hLO, xylenol orange hydroperoxide absorbance; Potency, µM (top dose mostly 108 µM), without a hit: top-dose activity change, negative = inhibition, actives largely listed as inhibitors; hit rate 1.1% among 580,000; AID 1671190, 2021
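Purified human 12hLO (150 nM final) in 25 mM Hepes, 0.01% Triton X-100, pH 7.0 was preincubated 15 min at room temperature with compound. Then 40 uM arachidonic acid was added, 30 min. Hydroperoxide was read by Fe-XO absorbance ratio 573/405 nm.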
VDR inhibitor – Inhibitors of the vitamin D receptor (VDR): qHTS | Potency, µM, for inactives: max response, negative = inhibition, hits mostly inhibitors | Vitamin D3 receptor (Homo sapiens), P11473 | VDR-SRC2-3 peptide fluorescence polarization, 2 h | hit rate 0.93% among 400,000
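Compounds are added to VDR with labelled SRC2-3 coactivator peptide and held 2 h at room temperature. Inhibition of the VDR–peptide interaction is then read as a change in fluorescence polarization.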
* = called active by the depositor; ? = inconclusive; nt = not tested or not shown; ! = not confirmed by another sample; [ ] = dose if it differs, or a comment. An excerpt weighted towards active compounds, which were near 3% of everything screened. The call rests on the fitted dose curve; in most records, active means well fitted curve in the direction sought with a large enough effect; inconclusive means small, poorly fitted or top-dose-only effect, or another doubt; inactive means no such curve, though single readings can be large; an effect the other way counts as inactive or inconclusive. On the % scale 0 is the no-effect control and ±100 the full control effect; potency means the concentration at half of the fitted maximal effect.

SMILES	PLK1 PBD inh	KAT2A inh	ALOX12 inh	VDR inhibitor
O=C(CNS(=O)(=O)c1ccccc1)N/N=C\c1ccc(Cl)cc1	24µM*	4%	-22%	-18%
N#C/C(=N\Nc1ccc(S(=O)(=O)N2CCCCCC2)cc1)C(N)=S	15µM*	1%	?	?
COc1ccc(-c2c(C)oc3cc(OCC(=O)OC(C)(C)C)ccc3c2=O)cc1OC	nt	nt	-26%	nt
Cc1ccccc1NC(=O)Nc1ccc2c(c1)N(C(=O)c1ccccc1)CC2	nt	nt	-5%	nt
N#CC(C(=O)c1ccc(SC(F)F)cc1)c1ccccn1 (stereo unspecified)	nt	nt	-6%	nt
COc1ccccc1C(=O)Nc1nc(C)c(C(=O)N(C)C)s1	nt	nt	8%	nt
CCCCCCOC(=O)CCCCC	nt	nt	16%[176 µM]	nt
O=[N+]([O-])c1ccc(/C=N/n2c(COc3ccccc3)n[nH]c2=S)cc1	?	29%	-17%	-14%
Cc1ccccc1S(=O)(=O)Cc1ccc(C(=O)NCc2ccco2)o1	24µM*	-3%	-7%	?
Cc1ccc(C=Nc2ccc(Nc3ccccc3)cc2)s1	nt	nt	40µM*	nt
CCc1c(C)sc(NC(=O)C2CCCCC2)c1C#N	nt	nt	8.9µM*	nt
O=C(Nc1nnc(-c2ccc(Cl)cc2)o1)C1CCN(S(=O)(=O)c2cc(F)ccc2F)CC1	nt	nt	-4%	nt
CCCCC[C@@H]1C=C(C(=O)O)[C@H](c2ccc(Br)cc2)N1S(=O)(=O)c1ccc(C)cc1	?	?	35µM*	-1%
CC1=NN(c2ccc(Cl)cc2)C(=O)C1C(c1cccc(O)c1)c1c(C)[nH]n(-c2ccc(Cl)cc2)c1=O (stereo unspecified)	5.3µM*	-26%	nt	79µM*
CCCNC(=O)C(C)Sc1nc2ccc(F)cc2c(=O)[nH]1 (stereo unspecified)	nt	nt	12%	nt
O=C(/C(=N/N=C/c1ccc(O)c(O)c1O)c1ccccc1)c1ccccc1	7.5µM*	-29%	14µM*	-12%
COCc1nnc(NC(=O)c2ccccc2Oc2ccccc2)s1	-6%	-3%	-1%	-8%
Cc1[nH]n2c(=O)cc(-c3ccc(Cl)cc3)nc2c1-c1ccccc1	nt	?	40µM*	-14%
O=C1CCc2cc(S(=O)(=O)N3CCC(C(=O)NCCC4=CCCCC4)CC3)ccc2N1	21µM*	-2%	-3%	-38%
O=C(Nc1ccccc1)c1cccnc1NCCc1ccccc1	4%	-6%	-5%	3%
Cn1c(NCCN(CCO)CCCc2ccc([N+](=O)[O-])cc2)cc(=O)n(C)c1=O	-4%	-20%	-6%	50µM*!
S=C(NCc1ccccc1)Nc1cccc2ccccc12	-23%	-5%	45µM*	20%
COc1ccc2cc(CO)c(Cl)nc2c1	6.7µM*	0%	3%	-15%
NC(=O)CSc1cc(C(=O)NC2CC2)c2ccccc2n1	nt	nt	23%	nt
Cc1ccc(Sc2ncnc3onc(C)c23)cc1	19µM*	1%	0%	-19%
SMILES	PLK1 PBD inh	KAT2A inh	ALOX12 inh	VDR inhibitor
O=C(Cn1sc2ccccc2c1=O)Nc1ccc(Cl)cc1	5.3µM*	nt	-106%	nt
C/C(=N\NC(=O)c1ccccc1[N+](=O)[O-])c1c(O)cc(C)oc1=O	6%	-1%	2%	0%
O=S(=O)(Cc1ccccc1)N=Nc1c(O)[nH]c2ccc(Br)cc12	?	-19%	nt	79µM*
Cc1cc(C)c2nc(NNC(=O)c3ccc(S(=O)(=O)N4CCCCC4)cc3)sc2c1	-17%	-14%	10µM*	7%
CCC1=C(C(=O)OC)C(c2cccc(C)c2)N2C(CC(=O)Nc3ccc(OC)cc3)=CSC2=N1 (stereo unspecified)	nt	nt	-9%	nt
CCNc1cc(O)ccc1C	-16%	-8%	nt	79µM*
OC(CN1CCOCC1)CN1CCOCC1	-2%	-8%	?	-9%
Cc1ccc(C(=O)CSc2nccn2-c2ccccc2)cc1	21µM*	-14%	0%	-16%
CCN(CC(=O)NC(C)C)C(=O)c1ccc(S(=O)(=O)N(C)c2ccccc2OC)cc1	3µM*	-3%	0%	?
COCCCNC(=O)C1CC(=O)N(CCc2c[nH]c3ccc(C)cc23)C1 (stereo unspecified)	nt	nt	15%	nt
Cc1ccc(C(=O)NCc2coc(-c3cccs3)n2)cc1	nt	nt	-2%	nt
CN(C)S(=O)(=O)c1cccc(NC(=O)COC(=O)CCOc2ccccc2)c1	-7%	-3%	-17%	2%
O=C(N/N=C/c1ccccc1Cl)c1nc2ccc([N+](=O)[O-])cc2c(=O)[nH]1	24µM*	3%	-27%	?
O=C(O)CCCNS(=O)(=O)c1ccc(C(=O)O)cc1	nt	nt	-29%	nt
Cc1cc(C)nc(SCC(=O)Nc2ccccc2C(N)=O)n1	nt	nt	50µM*	nt
CN1CCN(c2ccc(NC(=S)NC(=O)c3cccc4ccccc34)cc2)CC1	-15%	-2%	28µM*	-19%
Cc1ccc(-c2ccc(/C=C3/NC(=O)NC3=O)o2)cc1[N+](=O)[O-]	-6%	-13%	-28%	8%
COc1ccc(NC(=O)c2cc(-c3ccc[nH]3)n[nH]2)c(OC)c1	nt	nt	-5%	nt
COc1cc2nc(/C=C/c3cc(OC)c(OC)c(OC)c3)sc2cc1SC	6%	?	-30%	-11%
COc1ccc(NC(=S)N(CCCN2CCN(C)CC2)Cc2cccs2)cc1	-5%	2%	17%	-10%
COc1ccc(-c2cc(C(=O)NCc3ccco3)c3ccccc3n2)c(OC)c1	-10%	-7%	?	15%
O=[N+]([O-])c1cccc(-c2ccc3nnc(SCc4ccccn4)n3n2)c1	24µM*	-3%	8%	?
Cc1cccc(C)c1OCC(=O)N/N=C/c1ccc2c(c1)OCO2	-1%	13µM*	7%	4%
O=C(Cc1cccs1)N1CCC(Oc2ccccc2)C1 (stereo unspecified)	nt	nt	50µM*	nt
CC(C)NC(=S)N/N=C/c1ccc(C(C)(C)C)cc1	5%	-11%	32µM*	4%
SMILES	PLK1 PBD inh	KAT2A inh	ALOX12 inh	VDR inhibitor
CCn1c(C)cc(/C=C2\NC(=O)N(CC(=O)Nc3cccc(C)c3)C2=O)c1C	-11%	-3%	-24%	-21%
C=CCn1c(SCc2cccc(C#N)c2)nnc1-c1ccccc1O	27µM*	3%	319%	-26%
COc1cc(Cl)c(C)cc1NC(=O)CSc1ncc(S(=O)(=O)c2ccc(C(C)(C)C)cc2)c(=O)[nH]1	nt	18µM*	1%	-14%
CC(=O)c1cccc(Nc2nc(-c3ccc(C)cc3)nc3ccccc23)c1	nt	nt	18%	nt
O=C1/C(=C/c2ccncc2)SC(=S)N1Nc1ccccc1	5.3µM*	-16%	-33%	50µM*
O=C(Nc1cccc(Cl)c1)c1cc(-c2cccc(O)c2)on1	nt	nt	-19%	nt

High-throughput results as filed in PubChem.
